In all, about 5,500 compounds went through this assay and about 2,000 (36%) were called active. Another 18% or so got no clear call; they are omitted. Cut-off read from the data, not from the text of the source: active = normalized growth mostly below about 0.91 (no sharp cut-off); inconclusive = no clear call, values can overlap the other calls; inactive = mostly above about 0.92. The list shows a part of the results.
Experiment: chemical genetic growth profiling, strain panel (AID 1159580);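 note: tested at 20 µM; growth read once vehicle control cultures reached saturation at 30 °C; 1 = growth at the plate median or of vehicle wells; lower values mean less growth of the strain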
Settings: growth OD
[1] = S. cerevisiae deletion strains, locus YDL101C, strain DUN1, active compounds read low
[2] = S. cerevisiae deletion strains, locus YJL095W, strain BCK1, active compounds read low
[3] = S. cerevisiae deletion strains, locus YOR061W, strain CKA2, active compounds read low

Measured: normalized growth

COC(=O)c1cc(OC)c(=O)c2c(OC)c(OC)ccc2c1
inactive: S. cerevisiae deletion strains, locus YBR021W, strain FUR4, active compounds read low 1.02 | S. cerevisiae deletion strains, locus YBR229C, strain ROT2, active compounds read low 1.01 | S. cerevisiae deletion strains, locus YCL029C, strain bik1, active compounds read low 0.969 | S. cerevisiae deletion strains, locus YDL035C, strain GPR1, active compounds read low 1.03 | S. cerevisiae deletion strains, locus YDL074C, strain BRE1, active compounds read low 1.08 | [1] 1.01 | S. cerevisiae deletion strains, locus YDL134C, strain PPH21, active compounds read low 1.04 | S. cerevisiae deletion strains, locus YDL185W, strain tfp1, active compounds read low 0.998 | S. cerevisiae deletion strains, locus YDL192W, strain arf1, active compounds read low 0.971 | S. cerevisiae deletion strains, locus YDR101C, strain arx1, active compounds read low 0.975 | S. cerevisiae deletion strains, locus YDR162C, strain NBP2, active compounds read low 1.01 | S. cerevisiae deletion strains, locus YDR318W, strain mcm21, active compounds read low 0.969 | S. cerevisiae deletion strains, locus YDR388W, active compounds read low 0.986 | S. cerevisiae deletion strains, locus YDR502C, strain sam2, active compounds read low 0.99 | S. cerevisiae deletion strains, locus YER110C, active compounds read low 1.01 | S. cerevisiae deletion strains, locus YER155C, strain BEM2, active compounds read low 1.01 | S. cerevisiae deletion strains, locus YER167W, strain BCK2, active compounds read low 1 | S. cerevisiae deletion strains, locus YGL078C, strain dbp3, active compounds read low 0.995 | S. cerevisiae deletion strains, locus YGL086W, strain mad1, active compounds read low 0.984 | S. cerevisiae deletion strains, locus YGL248W, strain PDE1, active compounds read low 1.02 | S. cerevisiae deletion strains, locus YGR078C, strain PAC10, active compounds read low 1.01 | S. cerevisiae deletion strains, locus YGR135W, strain pre9, active compounds read low 0.985 | S. cerevisiae deletion strains, locus YGR229C, strain SMI1, active compounds read low 1.06 | S. cerevisiae deletion strains, locus YHR079C, strain IRE1 (second series), active compounds read low 1 | S. cerevisiae deletion strains, locus YHR094C, strain hxt1, active compounds read low 0.972 | S. cerevisiae deletion strains, locus YHR129C, strain ARP1, active compounds read low 1.02 | S. cerevisiae deletion strains, locus YHR200W, strain rpn10, active compounds read low 0.985 | S. cerevisiae deletion strains, locus YIL066C, strain RNR3, active compounds read low 1.02 | S. cerevisiae deletion strains, locus YIL073C, strain SPO22, active compounds read low 0.951 | S. cerevisiae deletion strains, locus YIL125W, strain kgd1, active compounds read low 0.978 | S. cerevisiae deletion strains, locus YIR030C, strain dcg1, active compounds read low 0.986 | [2] 1.04 | S. cerevisiae deletion strains, locus YJL134W, strain LCB3, active compounds read low 1 | S. cerevisiae deletion strains, locus YJL168C, strain set2, active compounds read low 0.972 | S. cerevisiae deletion strains, locus YJL187C, strain SWE1 (second series), active compounds read low 1.02 | S. cerevisiae deletion strains, locus YKL009W, strain mrt4, active compounds read low 0.977 | S. cerevisiae deletion strains, locus YKL068W, active compounds read low 0.999 | S. cerevisiae deletion strains, locus YKL085W, strain MDH1 (second series), active compounds read low 0.971 | S. cerevisiae deletion strains, locus YKL085W, strain MDH1, active compounds read low 0.971 | S. cerevisiae deletion strains, locus YKR001C, strain vps1, active compounds read low 0.966 | S. cerevisiae deletion strains, locus YLR039C, strain RIC1, active compounds read low 1.03 | S. cerevisiae deletion strains, locus YLR058C, strain SHM2, active compounds read low 1.03 | S. cerevisiae deletion strains, locus YLR102C, strain apc9, active compounds read low 0.959 | S. cerevisiae deletion strains, locus YLR268W, strain sec22, active compounds read low 0.981 | S. cerevisiae deletion strains, locus YLR330W, strain CHS5, active compounds read low 1.02 | S. cerevisiae deletion strains, locus YLR371W, strain rom2, active compounds read low 0.977 | S. cerevisiae deletion strains, locus YLR418C, strain cdc73, active compounds read low 1.07 | S. cerevisiae deletion strains, locus YML016C, strain PPZ1, active compounds read low 1 | S. cerevisiae deletion strains, locus YML032C, strain rad52, active compounds read low 0.996 | S. cerevisiae deletion strains, locus YML124C, strain tub3, active compounds read low 0.967 | S. cerevisiae deletion strains, locus YMR078C, strain ctf18, active compounds read low 0.976 | S. cerevisiae deletion strains, locus YMR223W, strain ubp8, active compounds read low 1 | S. cerevisiae deletion strains, locus YMR307W, strain GAS1, active compounds read low 1.01 | S. cerevisiae deletion strains, locus YNL067W, strain RPL9B, active compounds read low 0.998 | S. cerevisiae deletion strains, locus YNL233W, strain BNI4, active compounds read low 1.03 | S. cerevisiae deletion strains, locus YNL250W, strain rad50, active compounds read low 1.05 | S. cerevisiae deletion strains, locus YNL271C, strain bni1, active compounds read low 0.981 | S. cerevisiae deletion strains, locus YNL298W, strain CLA4, active compounds read low 0.984 | S. cerevisiae deletion strains, locus YNL307C, strain MCK1, active compounds read low 0.952 | S. cerevisiae deletion strains, locus YNL322C, strain KRE1, active compounds read low 1 | S. cerevisiae deletion strains, locus YNR052C, strain pop2, active compounds read low 0.981 | S. cerevisiae deletion strains, locus YOL006C, strain TOP1, active compounds read low 1.21 | S. cerevisiae deletion strains, locus YOL012C, strain htz1 0.895 | S. cerevisiae deletion strains, locus YOL147C, strain pex11, active compounds read low 0.993 | [3] 1 | S. cerevisiae deletion strains, locus YOR069W, strain VPS5, active compounds read low 1 | S. cerevisiae deletion strains, locus YOR136W, strain idh2, active compounds read low 0.977 | S. cerevisiae deletion strains, locus YOR144C, strain elg1, active compounds read low 0.987 | S. cerevisiae deletion strains, locus YOR184W, strain ser1, active compounds read low 0.935 | S. cerevisiae deletion strains, locus YOR316C, strain cot1, active compounds read low 0.985 | S. cerevisiae deletion strains, locus YPL241C, strain CIN2, active compounds read low 1 | S. cerevisiae deletion strains, locus YPR119W, strain clb2, active compounds read low 0.969 | S. cerevisiae deletion strains, locus YPR141C, strain kar3, active compounds read low 0.982 | S. cerevisiae deletion strains, locus YPR163C, strain tif3, active compounds read low 0.977 | S. cerevisiae deletion strains, locus YPR167C, strain met16, active compounds read low 0.967 | S. cerevisiae deletion strains, strain wtn01, active compounds read low 0.994 | S. cerevisiae strains, strain wild type, active compounds read low 1.02

COC(=O)c1cc(I)c(OC(C)=O)c(I)c1
active: S. cerevisiae deletion strains, locus YLR113W, strain HOG1, active compounds read low 0.745
inactive: S. cerevisiae deletion strains, locus YAR019C, strain CDC15, active compounds read low 0.952 | S. cerevisiae deletion strains, locus YBL105C, strain PKC1, active compounds read low 0.958 | S. cerevisiae deletion strains, locus YBR135W, strain CKS1, active compounds read low 0.944 | S. cerevisiae deletion strains, locus YBR136W, strain MEC1, active compounds read low 0.958 | S. cerevisiae deletion strains, locus YBR160W, strain CDC28, active compounds read low 0.959 | S. cerevisiae deletion strains, locus YDL017W, strain CDC7, active compounds read low 0.961 | S. cerevisiae deletion strains, locus YDL028C, strain MPS1, active compounds read low 0.961 | [1] 0.935 | S. cerevisiae deletion strains, locus YDL108W, strain KIN28, active compounds read low 0.955 | S. cerevisiae deletion strains, locus YDL132W, strain cdc53, active compounds read low 0.939 | S. cerevisiae deletion strains, locus YDL214C, strain PRR2, active compounds read low 0.929 | S. cerevisiae deletion strains, locus YDR052C, strain DBF4, active compounds read low 0.967 | S. cerevisiae deletion strains, locus YDR054C, strain cdc34, active compounds read low 0.939 | S. cerevisiae deletion strains, locus YDR226W, strain ADK1, active compounds read low 0.951 | S. cerevisiae deletion strains, locus YDR477W, strain SNF1, active compounds read low 0.955 | S. cerevisiae deletion strains, locus YER123W, strain YCK3, active compounds read low 0.905 | S. cerevisiae deletion strains, locus YER133W, strain GLC7, active compounds read low 0.945 | S. cerevisiae deletion strains, locus YFL009W, strain cdc4, active compounds read low 0.952 | S. cerevisiae deletion strains, locus YFL029C, strain CAK1, active compounds read low 0.947 | S. cerevisiae deletion strains, locus YFR003C, strain YPI1, active compounds read low 0.956 | S. cerevisiae deletion strains, locus YFR019W, strain FAB1, active compounds read low 0.94 | S. cerevisiae deletion strains, locus YFR028C, strain CDC14, active compounds read low 0.95 | S. cerevisiae deletion strains, locus YGR040W, strain KSS1, active compounds read low 0.953 | S. cerevisiae deletion strains, locus YGR052W, strain FMP48, active compounds read low 0.967 | S. cerevisiae deletion strains, locus YGR092W, strain DBF2, active compounds read low 0.9 | S. cerevisiae deletion strains, locus YHR030C, strain SLT2, active compounds read low 0.916 | S. cerevisiae deletion strains, locus YHR079C, strain IRE1, active compounds read low 0.973 | S. cerevisiae deletion strains, locus YHR082C, strain KSP1, active compounds read low 0.98 | S. cerevisiae deletion strains, locus YHR205W, strain SCH9, active compounds read low 0.864 | S. cerevisiae deletion strains, locus YIL147C, strain SLN1, active compounds read low 0.966 | [2] 0.934 | S. cerevisiae deletion strains, locus YJL128C, strain PBS2, active compounds read low 0.856 | S. cerevisiae deletion strains, locus YJL157C, strain FAR1, active compounds read low 0.945 | S. cerevisiae deletion strains, locus YJR016C, strain ILV3, active compounds read low 0.959 | S. cerevisiae deletion strains, locus YJR066W, strain TOR1 (second series), active compounds read low 0.943 | S. cerevisiae deletion strains, locus YJR066W, strain TOR1, active compounds read low 1.01 | S. cerevisiae deletion strains, locus YKL048C, strain ELM1, active compounds read low 0.913 | S. cerevisiae deletion strains, locus YKL067W, strain YNK1, active compounds read low 0.91 | S. cerevisiae deletion strains, locus YKL101W, strain HSL1, active compounds read low 0.902 | S. cerevisiae deletion strains, locus YKL193C, strain SDS22, active compounds read low 0.942 | S. cerevisiae deletion strains, locus YKL203C, strain TOR2, active compounds read low 1.02 | S. cerevisiae deletion strains, locus YLR133W, strain CKI1, active compounds read low 0.949 | S. cerevisiae deletion strains, locus YLR403W, strain SFP1, active compounds read low 0.935 | S. cerevisiae deletion strains, locus YML070W, strain DAK1, active compounds read low 0.897 | S. cerevisiae deletion strains, locus YMR001C, strain CDC5, active compounds read low 0.947 | S. cerevisiae deletion strains, locus YMR205C, strain PFK2 (second series), active compounds read low 0.925 | S. cerevisiae deletion strains, locus YMR277W, strain FCP1, active compounds read low 0.948 | S. cerevisiae deletion strains, locus YNL006W, strain LST8, active compounds read low 0.951 | S. cerevisiae deletion strains, locus YNL020C, strain ARK1, active compounds read low 0.939 | S. cerevisiae deletion strains, locus YNL161W, strain CBK1, active compounds read low 0.961 | S. cerevisiae deletion strains, locus YNL183C, strain NPR1, active compounds read low 0.958 | S. cerevisiae deletion strains, locus YNL207W, strain RIO2, active compounds read low 0.957 | S. cerevisiae deletion strains, locus YNL222W, strain SSU72, active compounds read low 0.94 | S. cerevisiae deletion strains, locus YNL307C, strain MCK1 (second series), active compounds read low 0.918 | S. cerevisiae deletion strains, locus YOL078W, strain AVO1, active compounds read low 0.952 | S. cerevisiae deletion strains, locus YOL136C, strain PFK27, active compounds read low 0.926 | [3] 0.937 | S. cerevisiae deletion strains, locus YOR119C, strain RIO1, active compounds read low 0.991 | S. cerevisiae deletion strains, locus YOR231W, strain MKK1, active compounds read low 0.942 | S. cerevisiae deletion strains, locus YOR329C, strain SCD5, active compounds read low 0.963 | S. cerevisiae deletion strains, locus YPL031C, strain PHO85, active compounds read low 0.949 | S. cerevisiae deletion strains, locus YPL153C, strain RAD53, active compounds read low 0.936 | S. cerevisiae deletion strains, locus YPL204W, strain HRR25, active compounds read low 0.946 | S. cerevisiae deletion strains, locus YPL209C, strain IPL1, active compounds read low 0.95 | S. cerevisiae deletion strains, locus YPL256C, strain CLN2, active compounds read low 0.898 | S. cerevisiae deletion strains, locus YPR025C, strain CCL1, active compounds read low 0.953 | S. cerevisiae deletion strains, locus YPR106W, strain ISR1, active compounds read low 0.92 | S. cerevisiae deletion strains, locus YPR111W, strain DBF20, active compounds read low 0.926 | S. cerevisiae deletion strains, strain NNK1, active compounds read low 0.921 | S. cerevisiae deletion strains, strain TSCII, active compounds read low 0.948

Source: PubChem BioAssay AID1159580 (chemical genetic matrix, 2015)
